Test results from the supplement of paper PMC8975748.
Structures can show the parent of a compound that is named as a salt. ± gives the standard deviation of the averaged measurements.

Test system: Saccharomyces cerevisiae BY4741 SeMeCo community
Test: mean cell size (pixel area) (pixels); higher = larger cells
Details: 10 µM; 24 h; SM minimal medium
In short: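 Yeast cells were fixed with paraformaldehyde, imaged by automated confocal microscopy and analysed in Harmony to obtain mean cell pixel area per well. They came from a four-plasmid fluorescent Saccharomyces cerevisiae BY4741 community, each plasmid complementing one auxotrophy and carrying a fluorescent marker. Before imaging, 70 µl of culture at OD600 = 0.3 was incubated for 24 h in SM medium in 384-well plates predosed acoustically with drug (final 10 µM). Values are means of 3 replicates. Same SeMeCo high-content imaging drug screen: Selleck FDA-approved drugs at 10 µM, 24 h in SM medium, 384-well plates, 3 replicates.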

Compound | mean cell size
Nc1ccc(S(=O)(=O)c2ccc(N)cc2)cc1 [Dapson] | 12.5 ± 0.26
CN(C)c1cc(NC(=O)CNC(C)(C)C)c(O)c2c1C[C@H]1C[C@H]3[C@H](N(C)C)C(O)=C(C(N)=O)C(=O)[C@@]3(O)C(O)=C1C2=O [Tigecycline] | 12.8 ± 0.2
O=c1[nH]cnc2c1ncn2[C@H]1CC[C@@H](CO)O1 [Didanosine] | 12.4 ± 0.19
CN(C)[C@@H]1C(O)=C(C(N)=O)C(=O)[C@@]2(O)C(O)=C3C(=O)c4c(O)ccc(Cl)c4[C@@](C)(O)[C@H]3C[C@@H]12 [Chlortetracycline HCl] | 12.4 ± 0.2
CCCCCCCCCC(=O)N[C@H]1[C@H](Oc2c3cc4cc2Oc2ccc(cc2Cl)[C@@H](O[C@@H]2O[C@H](CO)[C@@H](O)[C@H](O)[C@H]2NC(C)=O)[C@@H]2NC(=O)[C@H](NC(=O)[C@@H]4NC(=O)[C@H]4NC(=O)[C@@H](Cc5ccc(c(Cl)c5)O3)NC(=O)[C@H](N)c3ccc(O)c(c3)Oc3cc(O)cc4c3)c3ccc(O)c(c3)-c3c(OC4O[C@H](CO)[C@@H](O)[C@H](O)[C@@H]4O)cc(O)cc3[C@@H](C(=O)O)NC2=O)O[C@H](CO)[C@@H](O)[C@@H]1O (some centres undefined) [Teicoplanin] | 11.8 ± 0.16
CCCCCCCCCC(=O)CC(O)S(=O)(=O)O (centres undefined) [Sodium Houttuyfonate] | 12.02 ± 0.032
CN(C)CC(c1ccc(O)cc1)C1(O)CCCCC1 (centres undefined) [Desvenlafaxine] | 12.4 ± 0.27
NS(=O)(=O)c1cc(C(=O)O)c(NCc2ccco2)cc1Cl [Furosemide] | 12.5 ± 0.21
C=C1CC[C@@H]2[C@](C)(CO)[C@H](O)CC[C@@]2(C)[C@H]1C/C=C1\C=COC1=O [Dehydroandrographolide] | 12.37 ± 0.086
